Reference: ChEMBL document CHEMBL4513216, “Probing the Open Global Health Chemical Diversity Library for Multistage-Active Starting Points for Next-Generation Antimalarials” (ACS Infect Dis, 2020)
Out of some 69,000 compounds screened, about 8,600 (12%) showed an effect of 50% or more. The entries come from a sample that favours strong results as a whole.

These compounds were tested on Plasmodium berghei (assay: Screen against P. berghei liver stage (PbLuc), transformed with Luciferase, at 10uM). Conditions: tested at 10 uM.
Format: functional, HepG2

Structure (SMILES)	INHIBITION [%]
CCCN(CCC)C(=O)c1sc(C)nc1C	-3.14
CCn1cc(-n2cc3nc(N4CCC(O)CC4)[nH]cc-3c2=O)cn1	-10.6
NC(=O)CN1CCC(C(=O)NCCn2cc(Cl)cn2)CC1	61
COCC(=O)N1CCN(C(=O)c2scnc2C)CC1	21.3
CC(C)Cc1nc(CN2CCc3onc(-c4cccc(F)c4)c3C2)no1	82.5
COCC(=O)N1CCC2(CC1)CC(CC(=O)NC1CC1)c1ccccc12 (configuration not stated)	25.6
COCCNC(=O)C1CC(=O)N(c2n[nH]c3cccc(F)c23)C1 (configuration not stated)	-23.7
CCc1nc2c(N3CCCC(c4nccn4CCOC)C3)ncnc2o1 (configuration not stated)	29.1
O=C(O)CCn1nc(C(F)(F)F)c(Cl)c1C1CC1	31.7
CNc1nc(C2CCCN(C(=O)C(C)(C)OC)C2)nc2c1CN(C)CC2 (configuration not stated)	-12.9
CC(C)NC(=O)N1CCN(C(=O)NC(C)C)CC2(CNC(=O)C2)C1	-2.17
c1ccc2c(OCCN3CCn4c(nnc4C4CC4)C3)cccc2c1	21.5
CN(C)S(=O)(=O)N1C[C@H]2CCC[C@@]2(COCC2CCOCC2)C1	40.8
CCn1cc(C(=O)Nc2cc(C(=O)OC)ccc2C(=O)OC)cn1	13.3
O=C(NCCc1cccs1)[C@H]1CO[C@H]2CCN(CC3CC3)C[C@H]2C1	17.7
c1cnc(N2CCO[C@H]3CN(CC4CCCC4)C[C@H]32)cn1	42.1
CCN1CCCN(S(=O)(=O)c2cc3ccccc3o2)CC1	46.6
Cc1ccc(CN2C[C@@H]3CCCO[C@@H]3[C@H](N(C)Cc3ccco3)C2)o1	18.5
Cc1ccccc1CS(=O)(=O)c1nnc(C(C)NC(=O)OC(C)(C)C)o1 (configuration not stated)	46.6
CCN(CC1CC1)C(=O)NCc1nnc2n1CCC2	45.3
Cn1nnc2cc(C(=O)NS(=O)(=O)c3ccc(F)cc3)ccc21	17.1
NS(=O)(=O)c1cnc(NCC2(c3ccccc3)CCC2)s1	9.37
CC[C@H]1CN(C(=O)c2ccc(-n3cnnc3)nc2)CC[C@@]1(C)O	53.8
Cn1ncc(N2CCC(CNC3Cc4ccccc4C3)C2)cc1=O (configuration not stated)	58.7

Structure (SMILES)	INHIBITION [%]
O=C(c1cccs1)N1C[C@H]2CCC[C@@]2(COCC2CCOCC2)C1	77.7
COCc1ncc(CN2CCC3(CCNC(=O)CC3)CC2)cn1	-47
COc1ccccc1OC1(C(=O)O)CCN(c2ccccn2)CC1	40.5
O=C1CC[C@@H]2[C@@H](CCN2C(=O)C2CCOCC2)N1CC1CC1	18.5
CNS(=O)(=O)c1cccc(CNc2cc(C(F)(F)F)ccn2)c1	45.4
O=C(Cc1csc(-c2cccc(Cl)c2)n1)NCc1cccc(C(=O)O)c1	34.5
COCC1CN(Cc2ccc(OC)cc2)Cc2nn(C)cc21 (configuration not stated)	93.3
Cc1nc(CCCNC(=O)C2CC(=O)N(C3CCCC3)C2)sc1C (configuration not stated)	44.7
CCSc1ncc(CN2CCC(O)(CN3CCOCC3)C(C)(C)C2)cn1 (configuration not stated)	81
COc1c(C)cc(CNCc2ccnc(N3CCOCC3)c2)cc1C	28.8
CC(=O)Nc1cccc(CNC(=O)N(C)Cc2ccccc2)c1	-25
C1CC(N2C[C@@H]3COC[C@]3(COCC3CCOCC3)C2)C1	55.7
Cc1nn(C)c(C)c1-c1ccnc(N(C)Cc2nc(C(C)C)no2)n1	68.2
COc1ccc(CNCCc2cccc(C(N)=O)c2)cc1C	11.8
CN1CCCC(c2nc3c([nH]2)CC(C)(C)CNC3=O)C1 (configuration not stated)	-67.3
CC(=O)N1CCN(Cc2cccc3c2sc2ccccc23)CC(O)C1 (configuration not stated)	84.6
COc1cccc(CNC(=O)c2nc3c(s2)CCN(C(C)=O)CC3)c1	10.1
CCOCCCNC(=O)CN(c1ccc(F)c(F)c1)S(C)(=O)=O	43.3
CCc1c(C)nc2n(c1=O)CC(C(=O)NCc1cccs1)CS2 (configuration not stated)	35.8
c1cc(CN2CCC(c3ccc4c(c3)OCO4)CC2)ccn1	12.515
O=C(c1cscn1)N1CCc2[nH]nc(Nc3ccccc3)c2C1	-15.625
CNc1ncc(C(=O)N2CCOC(C(=O)Nc3ccccc3)C2)cn1 (configuration not stated)	-8.58
Cc1cc(C)n(C2CN(c3ncnc4c3CCC4)C2)n1	0.868
Cc1oncc1C(=O)N1C[C@H](OCc2ccccn2)[C@H]2OCCC[C@H]21	15.4

Structure (SMILES)	INHIBITION [%]
CC(C)N(C)Cc1cn2c(n1)CN(C(=O)c1ccc[nH]1)CC2	63.7
Cc1ccc(N2CCC(c3[nH]ncc3Cc3ccccc3)CC2)nn1	49.2
N#Cc1ccc(C2CC(=O)Nc3c2cnn3C2CCCC2)cc1 (configuration not stated)	-11.1
O=S(=O)(NCc1ccnc(-n2ccnc2)c1)c1cncc(Cl)c1	15.2
Cc1cnn(CC2CN(CC(=O)N(C)Cc3ccsc3)CCO2)c1 (configuration not stated)	-89
COCCN1CCN(Cc2cccnc2)[C@H]2CS(=O)(=O)C[C@H]21	43
Cc1cccc2nc(CN3CCC(N4CCN(C)C4=O)CC3)cn12	-54.1
Cc1nc(N2CCOCC2)nc2c1CN(C(=O)C(C)C)CC2	5.04
CCc1cc(N2CCC(NCCc3ccccc3F)CC2)nc(C)n1	11
CN(C)S(=O)(=O)N1CCC(c2ccncc2)CC1	-33.4
COC(=O)CCCNC(=O)N1CCc2c([nH]c3ccc(Cl)cc23)C1	-50
Cc1cccc(S(=O)(=O)NC(=O)CN(C)Cc2ccccc2)c1	55.1
CCN1C(=O)CCC12CCC(NC(=O)NCc1cccnc1)CC2 (configuration not stated)	25.8
Cc1cc(N2CCN(C(=O)[C@@H]3C[C@H]4C=C[C@@H]3C4)CC2)cc(C)n1	-1.84
Cc1ccc(F)cc1C(=O)N1CCOCC12CCCC2	69.1
CC(C)NC(=O)N1CCN(CC2CC2)c2ncccc2C1	30.3
O=C1NCCCCC1NCc1csc(-c2ccc(F)cc2)n1 (configuration not stated)	-7.17
c1cc(-c2cnccn2)cc(-c2ccn(CCN3CCCCC3)n2)c1	5.38
c1cnn(CC2CN(Cc3nc(C4CC4)no3)CCO2)c1 (configuration not stated)	-12.2
CC(NC(=O)CN1C=Nc2ccccc2S1(=O)=O)c1ccccc1 (configuration not stated)	-18.5
Cc1ccc(CC(=O)N2CCCC(c3cc(C(N)=O)[nH]n3)C2)cn1 (configuration not stated)	39.35
O=C(Cn1nc(Br)nc1Br)N1CCCC1	27.4
CC(C)n1cc(C(=O)N2CCN(c3cccc(C(F)(F)F)c3)CC2)cn1	62.8
Cc1ccc2[nH]c(C3CCN(CC(N)=O)CC3)nc2c1	-9.51
